High-throughput results from PubChem.
CYP2C9 act – CYP2C9 (human) activation; recombinant CYP2C9, luciferin-H conversion, luminescence; stronger effect = higher value; factor 1 = untreated enzyme, 0 = blocked; AID 1024; 96,000 compounds, 1.4% hits; P11712; activation factor at 5 µM;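 active = activation factor of 2 or more for CYP2C9 at a 5 µM dose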;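 also: 0 = sulfaphenazole-blocked wells and 1 = vehicle-only wells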
Cav3 T inh – human Cav3.2 channel inhibition, primary screen; O95180; Cav3.2-expressing cells, Fluo-4 calcium fluorescence FDSS; stronger effect = lower value; B-score at 10 µM; 100,000 compounds, 4% hits;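 active = single-dose well whose peak fluorescence ratio is a statistical outlier from its plate by either plate-standardised score or position-corrected B-score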
CYP2C9 inhib – human CYP2C9 inhibition | P11712 | 96,000 compounds, 20% hits | CYP2C9 Supersomes, luciferin-H conversion, luminescence | inhibition, % at 5 µM | AID 777;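 active = blocking of liver enzyme CYP2C9 beyond about 50% at 5 µM, limit read from the data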
CYP2C19 inhib – inhibitors of human CYP2C19. CYP2C19 Supersomes, luciferin-H EGE luminescence, 30 min. inhibition, % at 5 µM. 96,000 compounds, 21% hits. AID 778;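 active = CYP2C19 inhibition above a set limit at 5 µM in the primary screen, cut at about 50% in these data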;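 also: plate controls were negative control wells for no effect and 2.5 mM tranylcypromine positive control for full effect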
Target sequence (P33261 whole entry, looked up): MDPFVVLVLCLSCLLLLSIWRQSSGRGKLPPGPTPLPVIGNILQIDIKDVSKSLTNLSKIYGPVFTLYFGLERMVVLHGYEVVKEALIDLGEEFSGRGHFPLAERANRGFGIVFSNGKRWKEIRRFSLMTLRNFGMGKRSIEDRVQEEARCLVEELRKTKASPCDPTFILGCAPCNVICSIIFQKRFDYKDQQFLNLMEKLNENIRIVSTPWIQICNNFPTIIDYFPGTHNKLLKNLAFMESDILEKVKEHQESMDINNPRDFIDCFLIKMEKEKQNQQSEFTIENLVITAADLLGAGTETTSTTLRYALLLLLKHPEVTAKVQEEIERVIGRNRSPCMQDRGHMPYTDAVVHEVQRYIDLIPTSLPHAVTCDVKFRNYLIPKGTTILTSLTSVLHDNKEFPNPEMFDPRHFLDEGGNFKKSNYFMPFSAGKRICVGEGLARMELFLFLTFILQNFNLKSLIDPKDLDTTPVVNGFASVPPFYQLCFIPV
CYP2C19 act – increases human CYP2C19 enzyme activity | P33261 | recombinant CYP2C19, luciferin-H EGE luminescence; stronger effect = higher value; 0 = fully inhibited enzyme, 1 = untreated enzyme | activation factor at 5 µM | 96,000 tested, under 10 active | AID 1025;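 active = activation factor of at least 2 at 5 µM in the primary screen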;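 also: 0 = wells with 2.5 mM tranylcypromine and 1 = vehicle-only wells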
Active calls of the source: *; . = not tested or not shown. Sampled rows, rich in hits. Any-hit rate of the full collection: about 27%.

SMILES	CYP2C9 act	Cav3 T inh	CYP2C9 inhib	CYP2C19 inhib	CYP2C19 act
COCCN(Cc1cc2cc(C)c(C)cc2nc1Cl)C(=O)Nc1ccccc1	0.8	0.804	24.5	4.9	1
CCOC(=O)COc1ccc(S(=O)(=O)NCCC2=CCCCC2)cc1	0.9	-0.978	9.2	25.0	0.8
O=C(c1ccccc1)[C@H]1[C@H](c2ccccc2)[C@@]2(N=C(c3ccccc3)OC2=O)C2c3ccccc3C=NN21 (stereo not given in full)	0.9	-1.68	14.1	21.5	0.8
CC(=O)c1cc(F)c(N2CCOCC2)cc1C	1	1.81	0.0	-7.3	1.1
CCCn1c(O)c(CN2CCCCC2)c(C)c(C#N)c1=O	0.4	1.37	63.2*	-8.3	1.1
O=C(CCCN1C(=O)CCC1=O)Nc1ccccc1F	0.8	0.0961	20.3	12.2	0.9
COc1ccc(/C=C/C(=O)Oc2cccc(/C=N/NC(=O)COc3c(C)cccc3C)c2)cc1	0.5	-0.317	49.1	-0.2	1
C=CCC(Nc1ccco1)c1ccccc1 (stereo not given)	1.1	-0.591	-10.2	-9.8	1.1
O=C(CCc1nc2ccccc2[nH]1)Nc1ccc2c(c1)OCO2	0.6	-0.212	37.4	34.5	0.7
COc1ccc(C(C)NC(=O)c2ccccc2)cc1 (stereo not given)	0.9	-0.158	5.2	75.0*	0.3
O=C(O)Cn1nnc(-c2cccs2)n1	1	.	-2.3	-2.7	1
Cc1nc(CCNC(=O)COc2ccccc2)cs1	1.1	-1.08	-6.1	29.5	0.7
Cc1ccc(C2=NOC(C)(c3nnc(-c4ccc(F)cc4)o3)C2)cc1 (stereo not given)	.	-1.38	.	.	.
COc1ccc(NC(=O)CCNS(=O)(=O)c2ccc(Br)s2)cc1	0.3	-0.483	68.2*	29.1	0.7
Cc1cc(C)cc(Nc2ncc3c(n2)CC(c2ccco2)CC3=O)c1 (stereo not given)	0.4	-3.83	57.8*	37.2	0.6
NS(=O)(=O)c1ccc(CCNC(=O)Nc2ccc(Cl)c(Cl)c2)cc1	0.7	-0.52	33.8	34.5	0.7
CCOc1ccccc1-c1nc(-c2ccc(NC(=O)c3ccc(Br)o3)cc2)no1	1.3	-2.33	-34.5	76.9*	0.2
COC(=O)C(=O)Nc1nnc(COc2ccccc2)s1	1	0.818	3.0	-11.8	1.1
Cc1cc2c(ncn2Cc2ccccc2)c(NS(C)(=O)=O)c1C	0.6	-0.135	35.3	54.1*	0.5
CC(C)n1c(NCc2nc3ccccc3n2C)nc2ccccc21	0.5	0.471	53.8*	84.3*	0.2
CC(C)(C)Cc1nc(-c2ccc(Cl)cc2)no1	1.1	0.599	-10.6	-10.9	1.1
O=C(Nc1ccccn1)c1ccc(COc2ccccc2Cl)o1	.	-1.06	.	.	.
CC(C)(C)n1nc2c(c1NC(=O)COc1ccc3ccccc3c1)CS(=O)(=O)C2	0.7	-1.73	28.5	40.6	0.6
O=C(Nc1ccccn1)C1CCN(S(=O)(=O)c2cccs2)CC1	0.5	0.369	48.9	37.9	0.6
COc1cccc(NC(=O)c2cc(-c3cccnc3)nc3c(Cl)cccc23)c1	0.2	-0.0964	77.4*	38.4	0.6
SMILES	CYP2C9 act	Cav3 T inh	CYP2C9 inhib	CYP2C19 inhib	CYP2C19 act
COc1cc(/C=N\NC(=O)CN2CCOCC2)ccc1OCC(=O)Nc1ccc(C)c(C)c1	0.9	1.43	10.1	31.6	0.7
CCOC(=O)c1c(C)[nH]c(C(=O)Cn2nnc(-c3ccc(Cl)cc3)n2)c1C	1	0.0423	4.5	4.6	1
C/C=C/COC(=O)c1[nH]c2c(c1C)C(=O)CC(c1ccc(N(C)C)cc1)C2 (stereo not given)	0.4	-2.63	64.6*	17.8	0.8
CC(C)(C)[C@H]1C=C(C(N)=O)O[C@@H](OCCCCO)C1	.	0.349	.	.	.
O=C(CSc1ccccn1)c1ccc2c(c1)OCO2	0.7	-0.743	26.2	98.5*	0
COc1cc(-c2nnc3sc(-c4cccs4)nn23)cc(OC)c1OC	0.2	0.129	79.7*	69.5*	0.3
CCOc1ccc(S(=O)(=O)NCc2cccs2)cc1	0.6	0.171	41.8	46.7	0.5
Cc1ccc(NC(=S)N/N=C/c2ccc(Cl)c([N+](=O)[O-])c2)cc1	0.4	0.173	55.7*	22.0	0.8
O=C(CSc1nnc(Cc2ccccc2)o1)NC1CC2CCC1C2 (stereo not given)	0.7	-1.37	34.4	51.9*	0.5
CCC(C)(C)n1nnnc1CN(Cc1cccs1)Cc1cc2cc(OC)ccc2[nH]c1=O	0.4	-0.803	59.3*	70.1*	0.3
Cc1cccc(NC(=S)NN2CCN(C)CC2)c1	1	0.405	-3.2	2.4	1
COc1ccc(C(C(=O)NC2CCCCC2)N(CC2CCCO2)C(=O)C2COc3ccccc3O2)cc1OC (stereo not given)	.	2.13	.	.	.
COc1cc(-c2nn3c(C4CCCCC4)nnc3s2)cc(OC)c1OC	0.2	3.04	83.7*	21.6	0.8
CN1CC=C2C(C#N)=C(N)C(C#N)(C#N)[C@H](c3cccc(Cl)c3)C2C1 (stereo not given in full)	0.6	-0.0389	38.3	28.2	0.7
CC(C)NS(=O)(=O)c1ccc(NC(=O)CCc2ccccc2)cc1	0.6	0.259	41.7	21.8	0.8
CCc1ccc(N2CC(C(=O)N/N=C/c3cccc([N+](=O)[O-])c3)CC2=O)cc1 (stereo not given)	0.3	-0.727	69.0*	16.1	0.8
COc1cccc(C(=O)N2CCN(S(C)(=O)=O)CC2)c1	0.9	0.121	8.6	27.6	0.7
O=C1CCCN1c1ccc(S(=O)(=O)Nc2ccc3c(c2)OCCO3)cc1	0.6	0.15	40.5	44.0	0.6
C(=N\n1cnnc1)/c1ccc(OC2CSC2)cc1	0.1	-2.27	85.3*	92.9*	0.1
Nn1c(-c2ccccc2Cl)nnc1-c1ccccc1Cl	.	0.419	.	.	.
Cc1cc(C)c(C#N)c(SCc2ccccc2)n1	.	0.203	.	.	.
O=C(NC1CCCC1)C(c1cccs1)N(C(=O)c1ccco1)c1ccc2c(c1)OCO2 (stereo not given)	.	0.232	.	.	.
C=CCOC(=O)C1=C(C)NC(SCC(=O)OCC)=C(C#N)C1c1ccc(O)c(OC)c1 (stereo not given)	0	-1.14	100.2*	99.1*	0
CCOC(=O)c1cc2c(=O)n3ccccc3nc2n(C(C)C)c1=NC(=O)c1ccncc1	0.5	1.62	48.2	64.8*	0.4
